A selection: hits, their analogues and other compounds. The true share with any hit is near 4.6%.
TRHR enhancer = allosterically enhances the human TRH receptor | TRHR cells, fluo-8 calcium fluorescence, EC20 TRH enhancement | enhancement, % at 2 µM | 0.66% of 360,000 active; in the data active means enhancement above about 30%; further: 0% is about no effect
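TRHR-expressing cells loaded with fluo-8 calcium dye were read kinetically (ex 480/em 530) during compound addition, then stimulated with an EC20 of TRH (10 nM final). Enhancement of the Gq-mediated intracellular calcium response was scored.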
D1 antag = antagonists of human D1 dopamine receptor; P21728; HEK293 TREx D1 cells, calcium flux, dopamine EC80; active compounds read low; activity change, negative = inhibition, % at 10 µM; 3.2% of 360,000 active; AID 504652; in the data active means activity change below about -30%; further: on the % scale 0 is the no-effect control and ±100 the full control effect
Target sequence (P21728 whole entry, looked up): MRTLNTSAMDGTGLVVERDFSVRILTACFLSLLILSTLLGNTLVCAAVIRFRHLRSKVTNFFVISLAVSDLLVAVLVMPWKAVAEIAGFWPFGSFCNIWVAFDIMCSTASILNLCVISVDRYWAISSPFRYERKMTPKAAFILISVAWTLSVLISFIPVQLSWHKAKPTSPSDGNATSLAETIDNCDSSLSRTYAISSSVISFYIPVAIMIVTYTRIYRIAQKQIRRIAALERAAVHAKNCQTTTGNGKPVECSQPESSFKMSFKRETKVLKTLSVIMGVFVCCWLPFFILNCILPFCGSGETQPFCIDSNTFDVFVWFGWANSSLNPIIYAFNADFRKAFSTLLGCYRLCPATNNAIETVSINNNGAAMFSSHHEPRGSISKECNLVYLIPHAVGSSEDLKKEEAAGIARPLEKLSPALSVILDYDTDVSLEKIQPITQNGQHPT
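After overnight tetracycline induction at 30 C, force-coupled D1 HEK293 cells took up a no-wash calcium dye at room temperature. Compounds were added and monitored 180 s, and the response to EC80 dopamine was then recorded.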
TRHR ag = activates the human TRH receptor; TRHR cells, calcium flux fluo-8, FDSS agonist mode; activation, % at 2 µM; AID 493084; 0.18% of 360,000 active; P34981; further: 0% is about no effect
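Agonist-mode FDSS calcium read (Ex 480/Em 530, 1 s cycles) in 1536-well TRHR cells with fluo-8 dye, after 10-cycle baseline and 23 nL compound addition; TRH at EC20 (10 nM final) added afterwards for the enhancer phase.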
D1 potentiator = human D1 dopamine receptor positive modulation. potentiation, % at 10 µM. HEK293 TREx D1 cells, calcium flux, dopamine EC20 potentiation. 0.036% of 360,000 active. AID 504651; in the data active means potentiation above about 30%; further: 0% is about no effect
D1 agonist = agonists of human D1 dopamine receptor; HEK293 T-REx D1 cells, calcium flux, agonist mode; 1% of 360,000 active; P21728; activation, % at 2 µM; further: 0% is about no effect
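Inducible HEK293 T-REx D1 cells, force-coupled to calcium signalling, were plated at 4000 cells/well with tetracycline and held overnight at 30 C. After no-wash calcium dye loading, compound-evoked calcium rise over 180 s flagged agonists.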
Active calls of the source: *; ! = not confirmed by another sample. Unless noted, no stated cut-off is given here; in the data, active means activation above about 30%; inactive means the rest.

SMILES	TRHR enhancer	D1 antag	TRHR ag	D1 potentiator	D1 agonist
O=C1c2ccccc2C(O)N1c1ccc(Cl)cc1 (stereo unspecified)	-3	-1	0	2	0
O=C(NCc1ccc(Cl)cc1)c1ccc(CNS(=O)(=O)c2ccc(F)cc2)cc1	3	-2	0	-5	9
Cc1ccc(S(=O)(=O)NCC(=O)N(CC(=O)NCc2ccco2)C2CCCC2)cc1	-1	-38*	0	-6	1
CC(=O)Nc1cccc(CCc2nc3ccccc3[nH]2)c1	12	-23	0	1	3
Cc1ccc(C(=O)NCC(=O)OCC(=O)c2ccc(C)c([N+](=O)[O-])c2)cc1	-6	-46*	-2	-24	1
Cc1ccc(C(=O)COC(=O)CNC(=O)C(c2ccccc2)c2ccccc2)cc1[N+](=O)[O-]	-20	-3	0	7	3
COc1ccc(NC(=O)CSc2nnc(C)n2C2CCCCC2)cc1	-14	-4	-1	-2	0
O=C(COc1ccccc1Cl)Nc1ccccc1C(=O)N1CCOCC1	-4	-13	0	-2	1
COc1ccccc1C(=O)NCC(=O)N/N=C/c1ccc([N+](=O)[O-])cc1	-4	8	0	-3	-2
COc1ccccc1NC(=O)C1=C(C)NC(=O)NC1c1ccco1 (stereo unspecified)	0	-6	0	-1	1
CCOC(=O)C1=C(COC(=O)c2ccc(OC)c(OC)c2OC)NC(=O)NC1C (stereo unspecified)	-5	-44*	-1	-3	11
COc1ccc(S(=O)(=O)N2CCCCCC2)cc1N(C)S(=O)(=O)c1ccccc1	-10	-42*	0	-10	11
Cc1ccc2c(c1)c1c(c(=O)n(-c3ccccc3)c(=O)n1CC(=O)NCC1CCCO1)n2C (stereo unspecified)	-1	-2	0	-6	0
COc1ccc(-n2cc(CNC3CCN(C)CC3)c(-c3cccc(F)c3)n2)cc1	9	2	8	-2	46*
COc1ccc(Br)cc1CN(C)CC(=O)Nc1ccccc1Cl	-6	-8	0	-2	4
Cc1cn2c(=O)cc(COC(=O)COc3ccc(C)c(C)c3)nc2s1	0	-38*	-1	-2	24
Cn1c(=O)c2c(nc(SCc3cccnc3)n2Cc2ccccc2)n(C)c1=O	10	-41*	-1	-7	0
CC(C)C(=O)Nc1nnc(S(=O)(=O)N2CCCCCC2)s1	7	-32*!	1	-1	0
CC(=O)Nc1ccc2[nH]c3ccccc3c2c1	-2	5	0	1	-2
COc1ccccc1-c1ccc(=O)n(CC(=O)NC2CCc3ccccc32)n1 (stereo unspecified)	2	23	0	5	88*
COc1cc2ccccc2cc1C(=O)Nc1ccc(N2CCN(C(=O)C(C)C)CC2)cc1	4	-29	1	-2	12
CCOC(=O)Cn1cnc2c(cnn2-c2ccccc2)c1=O	-6	-1	0	-6	0
COc1ccc(-c2[nH]ncc2/C=N\NS(=O)(=O)c2ccc(Cl)cc2)cc1	1	-42*	0	-5	3
COc1ccc(-c2nc(NC(=O)Cn3ccc(C(F)(F)F)n3)sc2C)cc1	-2	-40*	1	4	2
O=[N+]([O-])c1cccc(S(=O)(=O)c2ccc(NCCO)c([N+](=O)[O-])c2)c1	-11	-44*	0	-2	6
SMILES	TRHR enhancer	D1 antag	TRHR ag	D1 potentiator	D1 agonist
CC(=O)c1ccc(OCCCC(=O)Nc2ccc(C)c(S(=O)(=O)N3CCCCC3)c2)cc1	4	-36*	2	-5	20
CC(=O)Nc1ccc(S(=O)(=O)Nc2ccccc2C(=O)N2CCOCC2)cc1	13	-4	0	3	1
COc1ccc(-c2nc(N3CCN(S(=O)(=O)c4ccc(F)cc4)CC3)c3ccccc3n2)cc1	39*	-31*	-1	3	5
Fc1ccc(N2CCN(c3ncnc4nc[nH]c34)CC2)cc1	22	-54*	1	-9	2
CCCCc1cc(=O)oc2c(CN(CC)CC)c(O)c(Cl)cc12	4	6	0	-3	-3
COc1ccc(OCCCC(=O)N2CCCc3ccccc32)cc1	-4	-34*	-1	-8	4
COc1cccc(-c2nc3c(C#N)c[nH]n3c2NC2CCCCC2)c1	-10	-37*	0	-2	3
CN(C)S(=O)(=O)c1ccc2c(c1)N(CC(=O)Nc1cccc(C(F)(F)F)c1)C(=O)CS2	-2	18	0	0	2
O=C(c1ccc(S(=O)(=O)N2CCc3ccccc3C2)cc1)N1CCCCC1	-4	-8	-1	4	10

Assay outcomes from PubChem BioAssay.
